Values joined by “and” are separate entries in the source; they are usually repeats but may differ in a detail not shown here. Equal values may be shown once. Records with an inconclusive call do not appear. Entries that show only a call come without a potency. A number with no mark means an inactive call. Active and inactive are the calls of the source. Unless noted, calls follow the shape of the dose curve; as a rule, active = well fitted curve in the direction sought with a large enough effect; inconclusive = small, poorly fitted or top-dose-only effect, or another doubt; inactive = no such curve, though single readings can be large; an effect the other way counts as inactive or inconclusive.
Key:
[1] = qHTS Assay for Identification of Small Molecule Antagonists for NFkB Signaling Pathway (AID 895; active = well fitted inhibition curve with a large enough effect in the signal ratio, with a control signal flat, not every such curve was filed as active; the % refers to the signal ratio; also: potency is read from the fitted curve at half-maximal effect)
Outline: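 Beta-lactamase reporter read-out (460 and 530 nm emission ratio, 405 nm excitation, 2 hrs substrate loading RT) after 5 hr stimulation with 10 pM TNF alpha in compound-treated NFkB-bla ME-180 cells in low-serum medium.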

[2] = molecular target: Cytochrome P450 2C9 (Homo sapiens) (UniProt P11712); assay: qHTS Assay for Inhibitors and Substrates of Cytochrome P450 2C9 (AID 883); also: nearly all actives have a fitted effect of over 60% in size; also: potency is read from the fitted curve at half-maximal effect
Outline: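 Inhibition of CYP2C9 is scored as loss of luminescence, with 57uM sulphaphenazole defining 100% inhibition. Substrate Luciferin-H is used at 100uM, equal to its KM; enzyme at 10nM in 25mM KPO4, 60 min at 37C with NADPH regeneration.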

[3] = molecular target: Cytochrome P450 2C19 (Homo sapiens) (UniProt P33261); assay: qHTS Assay for Inhibitors and Substrates of Cytochrome P450 2C19 (AID 899); also: nearly all actives have a fitted effect of over 60% in size; also: potency is read from the fitted curve at half-maximal effect
Outline: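 5nM enzyme + 10uM Luciferin-H EGE (=KM), 50mM KPO4; cpd pin-transferred, 10 min 37C; NADPH regen, 60 min 37C; stopped w/ luciferin detection reagent, 20 min; luminescence. Normalized to 57uM ketoconazole (AC100).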

[4] = molecular target: Cytochrome P450 2D6 (Homo sapiens) (UniProt P10635); assay: qHTS Assay for Inhibitors and Substrates of Cytochrome P450 2D6 (AID 891); also: nearly all actives have a fitted effect of over 60% in size; also: potency is read from the fitted curve at half-maximal effect
Outline: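 Luminescent read-out of luciferin formed by 5 nM human CYP2D6 demethylating 30 uM Luciferin-ME EGE (Km level) over 60 min at room temperature after NADPH regeneration addition. Data normalized to full inhibition by 1.43 uM quinidine.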

[5] = qHTS Assay for Identification of Small Molecule Antagonists for Thrombopoietin (TPO) Signaling Pathway (AID 918); details: TPO-dependent cell signaling reporter, antagonist mode; also: potency is read from the fitted curve at half-maximal effect; nearly all actives have a fitted effect of over 60% in size
Outline: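 Luminescence read-out: GPIIb-promoter luciferase in Ba/F3 cells carrying human TPO receptor. Compounds added with 26 pM TPO (EC50), 24 hrs, 37 C, 5% CO2; cells deprived of IL-3 overnight beforehand. Inhibition of signal scored.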

[6] = Cell Viability - N2a (AID 540); details: N2a mouse neuroblastoma cell viability; activity change, negative = cytotoxicity: at 92.2 µM (top of the series);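 also: cells exposed to compound for 40 h at 37 °C; nearly all actives have a fitted effect of over 45% in size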
Outline: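 N2a mouse neuroblastoma, 1500 cells/well, 5 hr settle; compound 40 hr, 37 °C; CellTiter-Glo 20 min RT; luminescence; Hill-fit AC50.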

[7] = MultiTox-Fluor Cytotoxicity Assay - LYMP1-001 - Live Cells (AID 947)
[8] = Cell Viability - LYMP2-018 (AID 985);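 also: compound exposure lasted 24 hr at 37 °C; nearly all actives have a fitted effect of over 50% in size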
Outline: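 2500 cells/well; 5 hr 37 C; cmpd 24 hr 37 C, complete medium; CellTiter-Glo 30 min RT; luminescence. Tetraoctylammonium bromide positive control. AC50 via Hill fit.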

[9] = molecular target: Retinoic acid receptor RXR-alpha (Homo sapiens) (UniProt P19793); assay: qHTS assay for small molecule agonists of retinoid X receptor alpha signaling (AID 588544; calls by dose curve)
Retinoic acid receptor RXR-alpha (Homo sapiens), sequence (P19793 whole entry, looked up): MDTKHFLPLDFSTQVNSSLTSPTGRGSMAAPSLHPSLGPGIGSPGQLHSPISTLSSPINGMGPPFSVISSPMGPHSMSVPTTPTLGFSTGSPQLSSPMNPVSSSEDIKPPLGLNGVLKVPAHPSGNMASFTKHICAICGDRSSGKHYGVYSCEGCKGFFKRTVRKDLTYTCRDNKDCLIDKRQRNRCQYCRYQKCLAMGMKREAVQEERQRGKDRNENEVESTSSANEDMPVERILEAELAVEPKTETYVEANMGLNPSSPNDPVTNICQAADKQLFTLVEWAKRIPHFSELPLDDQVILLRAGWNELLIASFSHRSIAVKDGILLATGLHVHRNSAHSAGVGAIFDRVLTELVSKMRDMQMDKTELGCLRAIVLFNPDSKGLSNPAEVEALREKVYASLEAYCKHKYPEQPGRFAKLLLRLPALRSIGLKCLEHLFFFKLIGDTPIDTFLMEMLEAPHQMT

Cytochrome P450 2C9 (Homo sapiens), sequence (P11712 whole entry, looked up): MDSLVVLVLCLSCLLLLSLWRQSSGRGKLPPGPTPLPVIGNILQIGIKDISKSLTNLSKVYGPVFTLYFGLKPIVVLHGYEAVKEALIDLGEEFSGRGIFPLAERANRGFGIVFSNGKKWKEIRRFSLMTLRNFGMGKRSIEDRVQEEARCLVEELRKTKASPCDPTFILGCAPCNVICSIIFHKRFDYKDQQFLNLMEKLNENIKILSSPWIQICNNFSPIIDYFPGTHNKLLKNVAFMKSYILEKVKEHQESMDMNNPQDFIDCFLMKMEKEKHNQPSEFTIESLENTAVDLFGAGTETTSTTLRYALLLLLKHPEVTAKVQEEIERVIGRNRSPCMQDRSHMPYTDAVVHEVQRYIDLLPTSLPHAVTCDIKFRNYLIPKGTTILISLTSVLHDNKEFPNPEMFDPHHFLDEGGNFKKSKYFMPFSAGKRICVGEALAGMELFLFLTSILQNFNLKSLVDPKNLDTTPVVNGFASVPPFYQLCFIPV
Cytochrome P450 2D6 (Homo sapiens), sequence (P10635 whole entry, looked up): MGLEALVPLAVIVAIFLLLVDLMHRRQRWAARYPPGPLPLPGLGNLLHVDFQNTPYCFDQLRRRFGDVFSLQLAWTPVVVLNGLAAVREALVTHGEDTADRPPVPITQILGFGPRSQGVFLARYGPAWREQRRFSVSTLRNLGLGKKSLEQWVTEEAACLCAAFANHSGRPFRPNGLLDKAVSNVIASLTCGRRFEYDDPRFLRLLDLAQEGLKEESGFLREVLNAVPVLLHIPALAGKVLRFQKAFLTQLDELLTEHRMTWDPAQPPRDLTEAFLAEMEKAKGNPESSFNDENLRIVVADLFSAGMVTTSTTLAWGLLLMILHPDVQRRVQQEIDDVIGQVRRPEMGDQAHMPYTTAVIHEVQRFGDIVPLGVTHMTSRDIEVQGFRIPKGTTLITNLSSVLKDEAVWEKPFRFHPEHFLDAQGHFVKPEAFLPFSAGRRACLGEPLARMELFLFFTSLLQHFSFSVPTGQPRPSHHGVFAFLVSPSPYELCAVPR
Cytochrome P450 2C19 (Homo sapiens), sequence (P33261 whole entry, looked up): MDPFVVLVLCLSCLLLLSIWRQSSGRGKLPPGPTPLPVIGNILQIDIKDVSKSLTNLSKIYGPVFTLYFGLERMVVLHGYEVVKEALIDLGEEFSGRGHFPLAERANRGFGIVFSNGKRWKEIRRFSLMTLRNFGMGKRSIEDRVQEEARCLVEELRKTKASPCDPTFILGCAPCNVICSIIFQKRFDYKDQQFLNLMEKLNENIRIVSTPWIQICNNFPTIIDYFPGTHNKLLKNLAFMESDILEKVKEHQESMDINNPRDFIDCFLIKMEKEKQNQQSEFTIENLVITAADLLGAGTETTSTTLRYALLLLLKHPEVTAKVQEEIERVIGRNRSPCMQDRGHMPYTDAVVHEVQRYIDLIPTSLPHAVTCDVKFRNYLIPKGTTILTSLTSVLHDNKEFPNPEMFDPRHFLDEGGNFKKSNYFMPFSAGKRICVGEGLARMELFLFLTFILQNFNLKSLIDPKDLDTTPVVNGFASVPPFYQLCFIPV

CC1(C)CCC(NC(=O)[C@H](N)CCC(=O)O)CC1
Potency [1]: inactive

COc1cc([C@H](O)CO)ccc1O
Potency [1]: inactive

CCCC[C@]1(C2CCCC2)Cc2cc(OCC(=O)O)c(Cl)c(Cl)c2C1=O
Potency [2]: 2.51 µM (active)

C=C[C@H]1CN2CC[C@@H]1C[C@H]2[C@@H](O)c1ccnc2ccc(OC)cc12
outcome [2]: inactive

O=C1C(=O)c2ccccc2C(O)=C1C(C1=C(O)c2ccccc2C(=O)C1=O)c1ccc(Cl)cc1
Potency [3]: 3.98 µM (active)

CCCC[S@@](=N)(=O)CC[C@@H](N)C(=O)O
Potency [4]: inactive

COc1c2c(nc3ccccc13)O[C@@H]([C@@](C)(O)CO)C2
Potency [1]: inactive

COc1cc2c3cc1Oc1cc(ccc1O)C[C@@H]1c4c(cc(OC)c(O)c4Oc4ccc(cc4)C[C@H]3[N+](C)(C)CC2)CC[N+]1(C)C
Potency [3]: inactive

CCCCCCCCCCCCCCCC(=O)NC[C@@H](COP(=O)([O-])OCC[N+](C)(C)C)OCC
Potency [2]: inactive

C=C(C)[C@@H]1CC=C(C(=O)O)CC1
Potency [1]: inactive

Nc1c2c(nc3ccccc13)CCC[C@H]2O
Potency [2]: inactive | Potency [1]: inactive

C[C@H](N)C(=O)OC(C)(C)Cc1ccc(Cl)cc1
Potency [3]: 3.98 µM (active)

O=S(=O)(NCCNC/C=C\c1ccc(Br)cc1)c1cccc2cnccc12
Potency [5]: 10 µM (active)

OC[C@@H]1O[C@@H](n2cnc3c(NC4CCCCC4)ncnc32)[C@@H](O)[C@H]1O
Potency [1]: inactive

CCc1cccc2c3c([nH]c12)[C@](CC)(CC(=O)O)OCC3
Potency [4]: inactive | Potency [3]: inactive

O=c1[nH]c(=O)n([C@H]2C[C@H](O)[C@H](CO)O2)cc1Br
Potency [2]: inactive | Potency [4]: inactive | Potency [3]: inactive

Nc1nc(Cl)nc2c1ncn2[C@@H]1O[C@@H](COP(=O)(O)OP(=O)(O)OP(=O)(O)O)[C@@H](O)[C@H]1O
Potency [1]: inactive

CCC[C@@H]1O[C@@H]2C[C@@H]3[C@@H]4CCC5=CC(=O)C=C[C@@]5(C)[C@H]4[C@H](O)C[C@@]3(C)[C@@]2(C(=O)CO)O1
Potency [4]: inactive | Potency [3]: inactive

Sc1ccc2ccccc2c1CNCc1ccccc1
Potency [4]: 1.26 µM (active)

COc1cc2nc(N3CCN(C(=O)OCc4ccccc4)[C@H](C(=O)NC(C)(C)C)C3)nc(N)c2cc1OC
Potency [1]: inactive | Potency [5]: 12.6 µM (active)

Cc1cn([C@H]2C=C[C@H](CO)O2)c(=O)[nH]c1=O
Potency [2]: inactive | Potency [4]: inactive | Potency [3]: inactive

CCN(CC)[C@@H](C)C(=O)N1c2ccccc2Sc2ccccc21
Potency [2]: inactive

C[C@@H](C(=O)O)c1ccc(C[C@@H]2CCCC2=O)cc1
Potency [1]: inactive | Potency [3]: inactive

C=CCN1CCc2c(cc(O)c(O)c2Cl)[C@H](c2ccccc2)C1
Potency [1]: 12.6 µM (active)

COC(=O)[C@@H]1[C@H]2C[C@H]3c4[nH]c5cc(OC)ccc5c4CCN3C[C@@H]2C[C@@H](OC(=O)c2cc(OC)c(OC)c(OC)c2)[C@@H]1OC
Potency [2]: inactive | Potency [3]: inactive

Nc1ccn([C@H]2CC[C@H](CO)O2)c(=O)n1
Potency [2]: inactive | Potency [4]: inactive | Potency [3]: inactive

CC[C@H](C)[C@@H]1O[C@]2(CC[C@@H]1C)C[C@H]1C[C@H](CC=C(C)[C@@H](O[C@H]3C[C@H](OC)[C@H](O[C@H]4C[C@H](OC)[C@H](O)[C@H](C)O4)[C@H](C)O3)[C@@H](C)C=CC=C3CO[C@@H]4[C@@H](O)C(C)=C[C@H](C(=O)O1)[C@@]34O)O2
Potency [5]: 12.6 µM (active)

N[C@H](CCCC(=O)O)C(=O)O
Potency [3]: inactive

O=S(=O)(O)c1ccc(N=Nc2ccccc2)cc1
Potency [4]: inactive

C[C@@H](COc1ccc(/C=C\c2ccccc2)cc1)[N+](C)(C)C
Potency [2]: inactive | Potency [1]: inactive | Potency [3]: inactive

CCN1/C(=C\C(C)=O)Sc2ccc(OC)cc21
Potency [2]: inactive | Potency [4]: inactive | Potency [3]: inactive

C[C@@]12C(=O)OC(=O)[C@@]1(C)[C@H]1CC[C@@H]2O1
Potency [2]: inactive | Potency [4]: inactive | Potency [3]: inactive | Potency [5]: 3.16 µM (active)

CSC(N)=NCCC[C@@H](N)C(=O)O
Potency [3]: inactive | Potency [5]: 3.16 µM (active)

CC(C)(C)[C@@]1(O)CCN2C[C@@H]3c4ccccc4CCc4cccc(c43)[C@@H]2C1
Potency [2]: 1.58 µM (active) | Potency [4]: 79.4 nM (active) and 501 nM (active) | Potency [5]: 12.6 µM (active)

CO/N=C(\C(=O)N[C@@H]1C(=O)N2C(C(=O)O)=C(CSc3nc(=O)c(O)nn3C)CS[C@@H]12)c1csc(N)n1
Potency [1]: inactive

N=C(N)SCc1cccc2c(=O)cc(-c3ccccc3)oc12
Potency [4]: 2.51 µM (active)

COc1cc(-c2ccc(N=C=O)c(OC)c2)ccc1N=C=O
activity change, negative = cytotoxicity [6]: 4.66% | Potency [7]: inactive | Potency [8]: inactive | Potency [9]: inactive

CN1C[C@@H](O)[C@@H](O)[C@@H](O)[C@@H]1CO
Potency [2]: inactive | Potency [4]: inactive | Potency [3]: inactive

— PubChem BioAssay (NCATS)
